Hits are enriched below; roughly 3.7% of the tested compounds scored in any of these assays.
IL-2 act = qHTS of IL-2 Activators. IL-2 activation reporter assay, cell-based qHTS; stimulated with anti-CD3/CD4/CD28 beads; in transgenic mouse T cells. activation, % (series mostly up to about 46 µM). AID 652025, 2013. 0.065% of 360,000 active; in the data active = activation above about 50%; inconclusive = mostly about 30% to 49%; also: 0% is about no effect
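Quantitative HTS in unstimulated transgenic mouse T cells, with memory T cells as non-tolerant control and PMA/ionomycin as tolerance-bypass control. Compound pretreatment lasted 60 minutes before 18 h bead stimulation; EGFP/DsRed fluorescence read.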
Nrf2 ARE act = qHTS of Nrf2 Activators; Potency, µM (doses to about 46.1 µM), inactives show at the highest dose activation, hits mostly activators; 0.31% of 410,000 active; AREc32 ARE-luciferase reporter (MCF7-derived line), luminescence, 24 h; AID 624171, 2012; also: potency is read from the fitted curve at half-maximal effect; % of control where 0% means no effect; nearly all actives have a fitted effect of over 65% in size
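Each well held 1000 AREc32 cells, which were incubated with compound for 24 hr at 37 deg C after overnight attachment, and ARE reporter activity was quantified by firefly luciferase luminescence.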
miR-21 reporter = qHTS Assay for Modulators of miRNAs and/orActivators of miR-21; HeLa miR-21 FLuc reporter, luciferase, 48 h; Potency, µM (highest dose often 38.3 µM), without a hit: at the highest dose activity change, positive = activation, hits mostly activators; 340,000 tested, under 10 active; AID 2288, 2010;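 also: % of control where 0% means no effect; miR-21 action dims this reporter so a rising signal means less miR-21 action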
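Luminescence from a firefly luciferase reporter carrying a miR-21 binding site downstream, stably expressed under a CMV promoter in HeLa cells that make miR-21 endogenously, reports miRNA modulation after 48 h compound exposure up to approximately 40uM final.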
ClpP mod = qHTS Assay for Activators of ClpP. purified B. subtilis ClpP, FRET peptide cleavage, 20 min. Potency, µM (titrated, usually from 57.5 µM), inactives show at the highest dose activity change, negative = active. 1.9% of 340,000 active. AID 651965, 2013; active = well fitted falling curve with a large enough effect; inconclusive = small, poorly fitted or top-dose-only effect; inactive = no such curve, though single readings can be large or run the other way; also: potency is read from the fitted curve at half-maximal effect; the source files actives as falling curves though it sought activators and does not explain the sign; nearly all actives have a fitted effect of over 65% in size
Target sequence (P80244 whole entry, looked up): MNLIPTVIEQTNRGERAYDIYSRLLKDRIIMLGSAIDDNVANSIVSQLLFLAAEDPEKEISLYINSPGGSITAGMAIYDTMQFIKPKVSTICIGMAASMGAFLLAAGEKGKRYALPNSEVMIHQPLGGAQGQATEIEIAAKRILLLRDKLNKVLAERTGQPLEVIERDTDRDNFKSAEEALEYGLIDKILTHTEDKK
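FRET quenching reversal measured ClpP activation: 10 microg/mL B. subtilis ClpP at pH 8 with the FRET-FV decapeptide, read at 430 nm after 320 nm excitation. The 20-min minus 0-min signal was scaled between DMSO/no-enzyme wells and ADEP (5.8 microM final).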
Nrf2 inh = Nrf2 qHTS screen for inhibitors; 2.1% of 360,000 active; A549 ARE-Fluc reporter, luciferase luminescence, 18-24 h; Potency, µM (series often up to 46 µM), for inactives: at the top dose activity change, negative = inhibition, usual class: inhibitors; AID 504444, 2011; also: potency is read from the fitted curve at half-maximal effect; % is scaled to controls: 0 for no effect and ±100 for the full control effect; nearly all actives have a fitted effect of over 60% in size
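Nrf2 activity is the BugLite luminescence, read 15 min after reagent at room temperature, following CellTiter-Fluor cytotoxicity readout (30 min, 37C). Compound titrations were applied for 18-24 h to 5000 A549 ARE_Fluc cells/well in 5% FBS OPTI-MEM.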
A549 tox = Nrf2 qHTS screen for inhibitors: counterscreen for cytotoxicity; AID 504648, 2011; 0.16% of 390,000 active; Potency, µM (highest dose often 46 µM), inactives show at the highest dose activity change, negative = cytotoxicity, usual class: inhibitors; A549 ARE-Fluc cells, CellTiter-Fluor viability, 18-24 h; also: potency is read from the fitted curve at half-maximal effect; % is scaled to controls: 0 for no effect and ±100 for the full control effect
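A549 ARE-Fluc cells in 5% FBS OPTI-MEM, 5000 cells/well, rested 2 h then exposed to compounds in concentration-response for 18-24 h at 37 °C. Viability by CellTiter-Fluor fluorescence (Ex 405/Em 525) after 30 min; luciferase luminescence (BugLite, 15 min, RT) read afterwards.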
Numbers without * were called inactive; ? = inconclusive; nt = no result shown; [ ] = another dose, or the depositor's remark. Unless noted, calls follow the shape of the dose curve; as a rule, active = well fitted curve in the direction sought with a large enough effect; inconclusive = small, poorly fitted or top-dose-only effect, or another doubt; inactive = no such curve, though single readings can be large; an effect the other way counts as inactive or inconclusive.

SMILES	IL-2 act	Nrf2 ARE act	miR-21 reporter	ClpP mod	Nrf2 inh	A549 tox
CN1C(CCl)Nc2cc(Cl)c(S(N)(=O)=O)cc2S1(=O)=O (stereo not drawn)	-1	0%	nt	14µM*	?	2%
Cc1ccc(/C=C/c2nnc(-c3ccccc3)o2)cc1	-2	-1%	-34%	32µM*	?	-2%
Cc1ccc(Cl)cc1NC(=O)Cn1c(=O)cc(C)c2c(C)nn(C)c21	nt	-1%	-4%	-2%	?	-2%
Cn1/c(=N\NC(=O)C2CCCCC2)sc2ccccc21	0	4%	-20%	14µM*	?	1%
CC(C)N(C(=O)[C@H]1CC(CC(=O)NCC23CC4CC(CC(C4)C2)C3)C(=O)N2CCc3c([nH]c4ccccc34)[C@]12C)C(C)C (stereo partly drawn)	-1	-1%	nt	-2%	26µM*	?
Cc1ccc(C)c(NC(=O)Cn2cc(S(=O)(=O)N3CCCC3)c(S(=O)(=O)N3CCCC3)c2)c1	nt	0%	1%	1%	?	6%
COc1ccc(CNc2nc(S(=O)(=O)c3ccccc3)c(Cl)s2)cc1OC	-3	3%	17%	-9%	15µM*	-22%
CC(=O)c1cccc(NS(=O)(=O)c2c(C)noc2C)c1	0	0%	-3%	0%	-7%	-5%
O=S1(=O)CCOC[C@H](c2ccccc2)N1Cc1ccc(Cl)cc1Cl	nt	nt	nt	-1%	nt	nt
CCc1nc2c(OCc3cccc(Cl)c3)cccn2c1N(C)C(C)=O	55*	8%	nt	-2%	nt	nt
O=C1C(=Cc2cccs2)Oc2ccccc21	-1	11µM*	nt	nt	-13%	0%
Cc1ccc(NC(N)=S)cc1C	0	0%	0%	28µM*	-16%	21%
COc1ccc2nc(-c3ccccc3)nc(SC)c2c1	-1	11%	nt	22µM*	?	14%
CCC(CC)c1nnc(NC(=O)c2cccc(S(=O)(=O)N3CCc4ccccc43)c2)s1	0	0%	9%	-3%	21µM*	-3%
CC(=O)c1sc2c(c1C)c(=O)n(-c1ccc(Cl)cc1)c(=O)n2Cc1cc(=O)n2cc(Cl)ccc2n1	nt	-1%	3%	-20%	10%[9.27 µM]	-11%
Cc1ccc(C2CN(C)C3(C(=O)Nc4ccccc43)C23COc2ccccc2C3=O)cc1 (stereo not drawn)	0	3%	20%	-1%	?	1%
CCc1nc2ccc(C(=O)NCc3cc(OC)ccc3OC)cc2nc1CC	nt	9%	1%	0%	nt	1%
COCCn1c(N)c(C(=O)NCC2CCCO2)c2nc3ccccc3nc21 (stereo not drawn)	0	0%	7%	?	?	?
CN(C)S(=O)(=O)c1cccc(NC(=O)c2cccc(NS(=O)(=O)c3ccccc3)c2)c1	-3	-1%	26%	-6%	15µM*	?
Cc1ccc2nc(Cl)c3cc(C(=O)N(C)C4CCCCC4)sc3c2c1	nt	4%	-9%	-3%	5%	0%
CC(C)Cn1c(SCC(=O)Nc2cccc(S(N)(=O)=O)c2)nc2ccccc2c1=O	0	0%	8%	-2%	21µM*	-20%
Cc1ccc(S(=O)(=O)NCCNc2ccccc2[N+](=O)[O-])cc1	-5	-1%	-11%	1%	-12%	-16%
COc1cc(C(=O)N2CCN(c3ccccn3)CC2)cc(OC)c1OC	-4	0%[9.22 µM]	1%	nt	-2%	-2%
Cc1ccc(NC(=O)CNc2ccc(Cl)c(Cl)c2)cc1S(=O)(=O)N(C)C	0	-1%[9.22 µM]	24%	1%	12µM*	?
COc1ccccc1N1CCN(Cc2ccco2)CC1	-2	0%	-17%	0%	0%	-4%
SMILES	IL-2 act	Nrf2 ARE act	miR-21 reporter	ClpP mod	Nrf2 inh	A549 tox
CCn1c(C)nc2cc(C(=O)NNS(=O)(=O)c3ccccc3F)ccc21	0	0%	-29%	3.2µM*	21%	-3%
COc1ccc(CCNc2nc(-c3cccnc3)cs2)cc1OC	-3	0%	-3%	-1%	23µM*	-6%
COc1ccc(Cc2nc(C(=O)Nc3ccccc3)cs2)cc1	1	5%	-21%	32µM*	-28%	2%
Cc1cccc(-c2nc3cc([N+](=O)[O-])ccc3o2)c1	-1	10µM*	-33%	nt	?	-11%
Cc1ccc2oc(/N=C(\N)NC(=O)C(C)(C)C)nc2c1	-5	-1%	16%	nt	13µM*	0%
CCCCCC(=O)Nc1ccc2oc(-c3cccnc3)nc2c1	1	0%	-21%	16µM*	-8%	-6%
CC(=O)NNC(=O)c1csc(-c2csc(C)n2)n1	6	0%	0%	32µM*	-5%	4%
C/C(=N/NC(=O)c1cccs1)c1ccco1	-1	13µM*	-56%	-1%	28%	1%
Cc1ccc(N=C/C(C(=O)C(F)(F)F)=C(\O)c2ccco2)cc1Cl	9	?	-53%	16µM*	?	1%
CC(C#N)(NC(=O)COC(=O)c1ccccc1NCCO)C1CC1 (stereo not drawn)	1	0%	nt	25µM*	1%	6%
COc1ccc(C(=O)NCCn2cc(SCc3cc(C)ccc3C)c3ccccc32)cc1	nt	1%	?	-2%	18µM*	?
CC(=O)N1N=C(c2ccc(Br)cc2)CC1c1cn(C)c2ccccc12 (stereo not drawn)	0	11%	-10%	28µM*	-1%	2%
COc1ccc2[nH]cc(CCNC(=O)c3cnn(-c4ccc(C)cc4)c3C3CCN(C(=O)OC(C)(C)C)CC3)c2c1	nt	-1%	?	-2%	15µM*	-20%
O=[N+]([O-])c1ccc(S(=O)(=O)CC(CN2CCCCC2)N2CCCCC2)cc1 (stereo not drawn)	-1	0%	1%	3%	?	-4%
CCOc1ccccc1NC(=O)Cc1coc2c(C)c(C)ccc12	nt	5%	6%	-7%	?	-1%
COc1cccc(-c2cc(=O)[nH][nH]2)c1	-3	?	-1%	nt	-16%	-6%
CCC(=O)Nc1ccccc1-c1nc2ccccc2n(CC(=O)c2ccc(Br)cc2)c1=O	nt	0%	4%	-1%	17%	-5%
Cc1nn(C)c(C(=O)NNC(=S)NCc2ccco2)c1Cl	-1	0%	-7%	1%	-3%	-1%

Screening results from PubChem.
